Test results published in PubChem BioAssay AID1159580 (chemical genetic matrix, 2015).
The whole screen tested about 5,500 compounds, of which about 2,000 (36%) were called active. Roughly 18% stayed inconclusive and do not appear here. Cut-off read from the data, not from the text of the source: active = normalized growth mostly below about 0.91 (no sharp cut-off); inconclusive = no clear call, values can overlap the other calls; inactive = mostly above about 0.92. The list shows a part of the results.

Assay: chemical genetic growth profiling, strain panel (AID 1159580);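 note: tested at 20 µM; growth read once vehicle control cultures reached saturation at 30 °C; 1 = growth at the plate median or of vehicle wells; lower values mean less growth of the strain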
Conditions: growth OD

Measured: normalized growth

C[CH2][Hg][S]c1ccccc1C(=O)O
active: S. cerevisiae deletion strains, locus YJR075W, strain HOC1, active compounds read low 0.0601 | S. cerevisiae deletion strains, locus YKL009W, strain mrt4, active compounds read low 0.078 | S. cerevisiae deletion strains, locus YKL068W, active compounds read low 0.0532 | S. cerevisiae deletion strains, locus YKL085W, strain MDH1 (second series), active compounds read low 0.0507 | S. cerevisiae deletion strains, locus YKL085W, strain MDH1, active compounds read low 0.0507 | S. cerevisiae deletion strains, locus YKL160W, strain elf1, active compounds read low 0.0622 | S. cerevisiae deletion strains, locus YKL190W, strain CNB1, active compounds read low 0.0466 | S. cerevisiae deletion strains, locus YKR001C, strain vps1, active compounds read low 0.0606 | S. cerevisiae deletion strains, locus YKR026C, strain gcn3, active compounds read low 0.0601 | S. cerevisiae deletion strains, locus YKR091W, strain srl3, active compounds read low 0.0575 | S. cerevisiae deletion strains, locus YLL001W, strain dnm1, active compounds read low 0.058 | S. cerevisiae deletion strains, locus YLL026W, active compounds read low 0.0549 | S. cerevisiae deletion strains, locus YLL041C, strain sdh2, active compounds read low 0.0553 | S. cerevisiae deletion strains, locus YLR027C, strain aat2, active compounds read low 0.0538 | S. cerevisiae deletion strains, locus YLR039C, strain RIC1, active compounds read low 0.0815 | S. cerevisiae deletion strains, locus YLR058C, strain SHM2, active compounds read low 0.0473 | S. cerevisiae deletion strains, locus YLR102C, strain apc9, active compounds read low 0.0603 | S. cerevisiae deletion strains, locus YLR113W, strain HOG1, active compounds read low 0.153 | S. cerevisiae deletion strains, locus YLR221C, strain rsa3, active compounds read low 0.0597 | S. cerevisiae deletion strains, locus YLR258W, strain gsy2, active compounds read low 0.0592 | S. cerevisiae deletion strains, locus YLR262C, strain YPT6 (second series), active compounds read low 0.0742 | S. cerevisiae deletion strains, locus YLR262C, strain YPT6, active compounds read low 0.105 | S. cerevisiae deletion strains, locus YLR268W, strain sec22, active compounds read low 0.0621 | S. cerevisiae deletion strains, locus YLR320W, strain mms22, active compounds read low 0.0814 | S. cerevisiae deletion strains, locus YLR330W, strain CHS5, active compounds read low 0.0525 | S. cerevisiae deletion strains, locus YLR342W, strain FKS1 (second series), active compounds read low 0.0638 | S. cerevisiae deletion strains, locus YLR342W, strain FKS1, active compounds read low 0.0616 | S. cerevisiae deletion strains, locus YLR357W, strain rsc2, active compounds read low 0.112 | S. cerevisiae deletion strains, locus YLR370C, strain arc18, active compounds read low 0.0588 | S. cerevisiae deletion strains, locus YLR371W, strain rom2, active compounds read low 0.0587 | S. cerevisiae deletion strains, locus YLR384C, strain iki3, active compounds read low 0.0582 | S. cerevisiae deletion strains, locus YLR418C, strain cdc73, active compounds read low 0.0891 | S. cerevisiae deletion strains, locus YML016C, strain PPZ1, active compounds read low 0.0465 | S. cerevisiae deletion strains, locus YML032C, strain rad52, active compounds read low 0.0656 | S. cerevisiae deletion strains, locus YML120C, strain ndi1, active compounds read low 0.0572 | S. cerevisiae deletion strains, locus YML124C, strain tub3, active compounds read low 0.0558 | S. cerevisiae deletion strains, locus YMR058W, strain fet3, active compounds read low 0.0565 | S. cerevisiae deletion strains, locus YMR078C, strain ctf18, active compounds read low 0.0699 | S. cerevisiae deletion strains, locus YMR125W, strain sto1, active compounds read low 0.0708 | S. cerevisiae deletion strains, locus YMR129W, active compounds read low 0.0561 | S. cerevisiae deletion strains, locus YMR205C, strain PFK2, active compounds read low 0.0823 | S. cerevisiae deletion strains, locus YMR223W, strain ubp8, active compounds read low 0.0597 | S. cerevisiae deletion strains, locus YMR231W, strain pep5, active compounds read low 0.0664 | S. cerevisiae deletion strains, locus YMR263W, strain SAP30, active compounds read low 0.0559 | S. cerevisiae deletion strains, locus YMR307W, strain GAS1, active compounds read low 0.0969 | S. cerevisiae deletion strains, locus YNL067W, strain RPL9B, active compounds read low 0.0481 | S. cerevisiae deletion strains, locus YNL071W, strain lat1, active compounds read low 0.0589 | S. cerevisiae deletion strains, locus YNL128W, strain TEP1, active compounds read low 0.0596 | S. cerevisiae deletion strains, locus YNL153C, strain GIM3, active compounds read low 0.0483 | S. cerevisiae deletion strains, locus YNL183C, strain NPR1, active compounds read low 0.004 | S. cerevisiae deletion strains, locus YNL209W, strain ssb2, active compounds read low 0.057 | S. cerevisiae deletion strains, locus YNL233W, strain BNI4, active compounds read low 0.0515 | S. cerevisiae deletion strains, locus YNL248C, strain rpa49, active compounds read low 0.0737 | S. cerevisiae deletion strains, locus YNL250W, strain rad50, active compounds read low 0.0619 | S. cerevisiae deletion strains, locus YNL271C, strain bni1, active compounds read low 0.0596 | S. cerevisiae deletion strains, locus YNL298W, strain CLA4, active compounds read low 0.0571 | S. cerevisiae deletion strains, locus YNL307C, strain MCK1, active compounds read low 0.0641 | S. cerevisiae deletion strains, locus YNL322C, strain KRE1 (second series), active compounds read low 0.0632 | S. cerevisiae deletion strains, locus YNL322C, strain KRE1, active compounds read low 0.0468 | S. cerevisiae deletion strains, locus YNR049C, strain mso1, active compounds read low 0.0543 | S. cerevisiae deletion strains, locus YNR052C, strain pop2, active compounds read low 0.061 | S. cerevisiae deletion strains, locus YOL006C, strain TOP1, active compounds read low 0.0904 | S. cerevisiae deletion strains, locus YOL012C, strain htz1 0.178 | S. cerevisiae deletion strains, locus YOL147C, strain pex11, active compounds read low 0.0589 | S. cerevisiae deletion strains, locus YOR001W, strain rrp6, active compounds read low 0.0639 | S. cerevisiae deletion strains, locus YOR061W, strain CKA2, active compounds read low 0.0446 | S. cerevisiae deletion strains, locus YOR069W, strain VPS5, active compounds read low 0.0457 | S. cerevisiae deletion strains, locus YOR070C, strain gyp1, active compounds read low 0.0575 | S. cerevisiae deletion strains, locus YOR080W, strain dia2, active compounds read low 0.0641 | S. cerevisiae deletion strains, locus YOR083W, strain WHI5, active compounds read low 0.0608 | S. cerevisiae deletion strains, locus YOR106W, strain vam3, active compounds read low 0.0597 | S. cerevisiae deletion strains, locus YOR136W, strain idh2, active compounds read low 0.0686 | S. cerevisiae deletion strains, locus YOR144C, strain elg1, active compounds read low 0.0566 | S. cerevisiae deletion strains, locus YOR184W, strain ser1, active compounds read low 0.065 | S. cerevisiae deletion strains, locus YOR231W, strain MKK1, active compounds read low 0.125 | S. cerevisiae deletion strains, locus YOR265W, strain rbl2, active compounds read low 0.0558 | S. cerevisiae deletion strains, locus YOR270C, strain vph1, active compounds read low 0.0908 | S. cerevisiae deletion strains, locus YOR290C, strain snf2, active compounds read low 0.0723 | S. cerevisiae deletion strains, locus YOR316C, strain cot1, active compounds read low 0.0555 | S. cerevisiae deletion strains, locus YPL051W, strain arl3, active compounds read low 0.0607 | S. cerevisiae deletion strains, locus YPL055C, strain LGE1, active compounds read low 0.0725 | S. cerevisiae deletion strains, locus YPL078C, strain atp4, active compounds read low 0.0632 | S. cerevisiae deletion strains, locus YPL106C, strain sse1, active compounds read low 0.0983 | S. cerevisiae deletion strains, locus YPL240C, strain hsp82, active compounds read low 0.0533 | S. cerevisiae deletion strains, locus YPL241C, strain CIN2, active compounds read low 0.0538 | S. cerevisiae deletion strains, locus YPL256C, strain CLN2, active compounds read low 0.135 | S. cerevisiae deletion strains, locus YPR119W, strain clb2, active compounds read low 0.0599 | S. cerevisiae deletion strains, locus YPR141C, strain kar3, active compounds read low 0.0633 | S. cerevisiae deletion strains, locus YPR163C, strain tif3, active compounds read low 0.0679 | S. cerevisiae deletion strains, locus YPR167C, strain met16, active compounds read low 0.0597 | S. cerevisiae deletion strains, strain wtn01, active compounds read low 0.0565 | S. cerevisiae strains, strain wild type, active compounds read low 0.0464
